Test results published in PubChem BioAssay AID624252 (National Center for Advancing Translational Sciences (NCATS), 2012).
Some of the results follow. Records with an inconclusive call do not appear. Calls of active or inactive are those of the source. Calls follow the shape of the dose curve; as a rule, active = well fitted cell-killing curve with a large enough effect; inconclusive = small, poorly fitted or top-dose-only effect; inactive = flat fitted curve, though single readings scatter.

Assay: qHTS screen for small molecules that inhibit ELG1-dependent DNA repair: Hit Confirmation with Unstimulated Viability Assay;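 also: compound exposure lasted 16 hours before reading; nearly all actives have a fitted effect of over 55% in size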
Conditions: cell viability counter-screen, luminescence
Description: Cancer cells divide rapidly compared to normal cells in the body. During cell division, cancer cells need to duplicate their genome by DNA replication. The failure of genome duplication leads to cancer cells' death. Therefore, inhibitors of DNA replication could specifically kill cancer cells. Based on this concept, many chemotherapeutic agents were developed and have been used to treat cancer patients. However, there are a limited number of agents available in the clinical setting, and some of those that do exist have low efficacy and severe side effects. Therefore, if we can find the compounds that effectively block DNA replication either by directly damaging DNA or by inhibiting other cellular mechanisms, the options for cancer treatment will be broadened. With this in mind, we developed a quantitative high-throughput ELG1-luciferase reporter gene assay. Small molecules that specifically block ELG1 function in response to DNA damage can be identified by monitoring the suppression of luciferase activity. Since ELG1 defines a pathway for repairing DNA damage, agents blocking ELG1 function can be used to sensitize cancer cells to chemotherapeutic agents whose mechanism of action involves the induction of DNA damage.
NIH Molecular Libraries Probe Production Network [MLPCN]
NIH Chemical Genomics Center [NCGC]
Assay Provider: Kyungjae Myung, NHGRI, NIH
For genotoxicity screening, 2,000 cells in 4 uL/well were dispensed into white, solid-bottom 1536-well plates using a solenoid-based dispenser. 23 nL compound or DMSO vehicle were added by a pin tool, the plates were incubated 16 hr at 37 °C and 5% CO2. 5 ul ONE-Glo (Promega) was then added to each plate and following a 30 min incubation at room temperature, luciferase activity was quantified on a ViewLux CCD-based plate reader.
Potency is read from the fitted curve at half-maximal effect.

SMILES	Potency
CC(=O)[O][Sn]([c]1ccccc1)([c]1ccccc1)[c]1ccccc1	1410 nM (active)
COC1CC(OC2CC[C@@]3(C=O)C4CC[C@]5(C)C(C6=CC(=O)OC6)CC[C@@]5(O)C4CC[C@]3(O)C2)OC(C)C1O (stereo partly drawn)	199 nM (active)
C[C@@]12CC[C@H]3[C@@H](CC[C@]4(O)C[C@H](O)CC[C@@]34C=O)[C@]1(O)CC[C@@H]2C1=CC(=O)OC1	425 nM (active)
